Source: PubChem BioAssay AID1347426 (Functional Genomics Laboratory (NCATS/FGL), 2020)
In all, about 31,000 sequences went through this assay and about 1,400 (4.5%) were called active. The entries come from a sample that favours actives as a whole. Values without a mark were called inactive.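 Rule for the calls: active = median seed-adjusted z-score above 1 or below -1; inactive = the rest.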

Assay: Novel Modifiers of Survival Motor Neuron (SMN) Protein: Gene Identification via Genome-wide siRNA Screen;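 note: luminescence tracks full-length SMN protein made from the SMN2 reporter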
Conditions: HEK293T SMN2-luciferase reporter, siRNA knockdown, 72 h; actives lie on both sides
Procedure, shortened: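 Steps: spot 1 pmol siRNA, add Lipofectamine RNAiMax in serum-free DMEM, seed HEK293T SMN2–luciferase reporter cells; incubate 72 h at 37 °C; add ONE-Glo; normalize luminescence to control siRNA, log10, MAD. Candidates: |MAD| > 1.0.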

Sequence | median seed-adjusted z-score
GUAGGACCCUAAUAUCGAUTT against TEP1 | -0.495
GAAUUCGACCAGUAUUUGATT against SOX7 | -0.387
GCAGGUCACGGUUGAUGUATT against FANCA | 0.418
GCUUUGUAGAAUUUGCAGATT against TRNAU1AP | 0.52
ACUUCUACACGUUUCCAAATT against THAP11 | -1.36 (active)
GCAAGAAGAGAUUAGCAAATT against EIF2C2 | -0.183
CCUCUUCCACCGCUACUUCTT against TREX2 | -0.918
GGGACGAGAUCAACGAGAATT against KIF5A | -0.348
GCCUGCAAGUGUCCCAAAATT against NTN1 | -0.0419
GGAUCACCAACAAUCGCAATT against PDE6A | 1.25 (active)
GGGCUGCACCAAAGCCUAUTT against KLF14 | 0.0241
CCUUUACGUUCAAAUCACATT against ZNF268 | 0.0358
GGACAUGAACCAUACGAAUTT against PRPF8 | -1.54 (active)
CCCUGGAUGUCCUAUCUGATT against SLC2A1 | -0.349
CAAAAAUGAUUGCGAAUGATT against APOL4 | -0.54
CGUGUACAAGGCUCUAACATT against EPN3 | 0.184
CCAUUAACGAGCUGCUUAATT against PLK1 | -2.57 (active)
GAGUGGAAGUCAUACCCUATT against TTLL3 | -0.194
CUCUGAUUAUCAUGAGAUATT against SRGAP2 | 0.0323
GGAGUUUGAGGUAUACCUATT against IL6 | -0.436
GACCCGGUAUAUGAACUCATT against UCP3 | 1.23 (active)
GCACUUUACUAGGUCUAGATT against NANOS1 | 0.369
GAUCUGUGGUUGCAAACGATT against TRMT1 | -0.224

Sequence | median seed-adjusted z-score
CUACCGAUGCUGAAAGACATT against PGM3 | -0.527
GGAAACGAUUAUUACAACUTT against LRRK2 | -0.671
GCAGCUCAACGGCAAAGAATT against RBM14 | -0.0317
CCUUAGAUCUCGCGAAGAATT against DCT | -0.184
GGCUAGUGAUCGACCGUAATT against FADS1 | -0.905
CACCAACUAAUGUUACAAUTT against IFNGR1 | -0.279
CAUUCACCACAAUAGCUAUTT against GPR1 | 0.0609
ACGCAACCCUCAACAGCUCTT against UTS2R | 0.0819
GGACCUACGUUGCAGUUCATT against SUZ12 | -1.65 (active)
CGAGGAACUAAGACUCAAATT against GPR151 | -0.263
GCAUACGAUUUUAAGCGGATT against PTEN | -0.408
UCUUCUAAAUACUUCCUAATT against GJC3 | -0.137
GACUUACUUAGAUAUGAGATT against ZNF568 | 0.501
GGAGAUAUUUUUGACGGAATT against ZFHX3 | 0.045
GCAUAGCUCUCGAUAAGAATT against MYH4 | -1.8 (active)
GAGCAUCUUUGAUCGAGAATT against SPINK5 | 0.26
CCACUUCUCCACACCUUGATT against NR4A1 | -0.207
UGGAAUCUGUGGUAAAGAATT against HGS | 1.16 (active)
CCAAGGAGCUUACUAUGGATT against SETDB2 | 0.417
GAUACUCGUAUUAAGCCUATT against USP32 | 0.484
GGACCAGUCUGCCUAUGUATT against NXF5 | -0.396
CCAGGCAAAUAGUGAAGAATT against VAX1 | 0.937
CAUCCACACUGCAAUGAUATT against PILRB | 0.0351

Sequence | median seed-adjusted z-score
GGAUCGGGUGUAUCAACAATT against SRP54 | 0.203
GAAGGAUUAGAAACCGCAATT against RNF144 | 0.0938
GCAAGGAGCUAGAGCCUUUTT against MOBKL2B | -0.613
CAUCAUCCAUGGUAGCUUUTT against DUOX1 | -1.09 (active)
CUGUUUACAUGACCUAUUUTT against MAFG | 0
GCCUGUGACUCAUACUGGATT against ELF5 | -0.45
GCUUUAUAAGUGUAGCGAATT against ZNF749 | 0.911
GAGACAGCCUGAUGGAGAATT against STC1 | -1.36 (active)
CAGAUUUGGUAAAAGAGUATT against VPS26A | -1.55 (active)
GUUAUUCCCUGUUCUCGAATT against ALDH5A1 | 0.339
UUUUUGAUGUGGACUCAAATT against USP18 | -0.326
GCAAGUCGUCUAUUCAGAATT against RRAGD | 0.313
GAGGUUUUAUAUAACCGAUTT against SMC6 | 0.227
GAAGUUCUCUUUACAACCATT against RFX2 | 0.271
CGAUGUAUGACGAGGAAAATT against BTNL3 | 0
GAACUGCACCAAAGAAACATT against AKTIP | -0.194
GGUCCAUCCAAAUUGUGGATT against CYP21A2 | -0.26
CCGUCUACGUGACCAUUGATT against ABCC1 | 0
UCCUAAAUGUGACCCGGUATT against ZMYND19 | 0.369
GGAAGUUCAUUACCAGAAUTT against PLCZ1 | 0
GGAAGACAGAGAAUCGAAATT against SEMA5A | -0.443
ACAAAGCUGCUGUGCUAUATT against BET1 | 0.394
GCCUGUGAAUGUCCGAGAATT against AARSD1 | -0.156
